According to PubChem BioAssay:

How the values were obtained:
[1] = target: Tumor necrosis factor receptor superfamily member 10B (Homo sapiens) (UniProt O14763); test: caspase-8 TRAIL sensitization, hit retest, confirmation, cell-based, NB7+caspase-8, with/without TRAIL, luminescence panel (AID 651596); settings: NB7 neuroblastoma + caspase-8, TRAIL sensitization, luminescence viability, with TRAIL, mean of runs, at 10 µM, stronger effect = higher value
[2] = as above; settings: NB7 neuroblastoma + caspase-8, without TRAIL, luminescence viability, without TRAIL, mean of runs, at 10 µM

Tumor necrosis factor receptor superfamily member 10B (Homo sapiens), sequence (O14763 whole entry, looked up): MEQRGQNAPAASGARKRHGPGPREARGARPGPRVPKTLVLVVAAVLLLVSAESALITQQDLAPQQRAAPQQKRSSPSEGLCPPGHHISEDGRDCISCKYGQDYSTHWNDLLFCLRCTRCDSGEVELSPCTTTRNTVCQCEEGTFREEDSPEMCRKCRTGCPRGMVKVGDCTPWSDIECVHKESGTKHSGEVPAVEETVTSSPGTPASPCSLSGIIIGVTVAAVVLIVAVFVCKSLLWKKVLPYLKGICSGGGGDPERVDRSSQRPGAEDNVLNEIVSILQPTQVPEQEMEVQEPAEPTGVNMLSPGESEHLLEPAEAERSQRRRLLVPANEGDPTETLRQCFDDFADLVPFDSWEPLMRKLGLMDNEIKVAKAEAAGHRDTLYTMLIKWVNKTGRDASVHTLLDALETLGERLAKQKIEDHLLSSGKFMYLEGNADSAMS

Cc1ccc(C(=O)N/C(=C\c2ccc(-c3ccccc3[N+](=O)[O-])o2)C(=O)NCCN(C)C)cc1
activity [1]: 42%
activity [2]: 99.7%

COc1ccc(Oc2c(Cl)cnn(-c3ccccc3)c2=O)cc1
activity [1]: 98.4%
activity [2]: 94.4%

COc1ccc(/C=N/Nc2nnc(Cc3ccccc3)c(=O)[nH]2)cc1OC
activity [1]: 60.6%
activity [2]: 59.2%

C(=N\Nc1nncc2ccccc12)/c1ccccc1
activity [1]: 88.2%
activity [2]: 87.7%

COc1ccc(C(=O)NCc2cn3cccc(C)c3n2)cc1OC
activity [1]: 4.08%
activity [2]: 3.77%

Oc1cccc2ccc(Nc3ccccn3)nc12
activity [1]: 88.8%
activity [2]: 95.5%

N/C(=N\OC(=O)c1cccc(Br)c1)c1ccc(Br)cc1
activity [1]: 78.1%
activity [2]: 90.1%

Cn1c(N/N=C/c2cc3ccccc3nc2Cl)nc2ccccc21
activity [1]: 92.3%
activity [2]: 94%

CCCC(=O)OCCNc1cc(Sc2nccn2C)c2nonc2c1[N+](=O)[O-]
activity [1]: 35.8%
activity [2]: 97.2%

Cc1nc2sc(-c3ccccc3)cc2c(=O)n1N
activity [1]: 59.7%
activity [2]: 44.8%

C/C(=N\Nc1cccc2cccnc12)c1ccccn1
activity [1]: 69.8%
activity [2]: 59.6%

COc1cc2sc3ccc(-c4ccc(CN5CCOCC5)cc4)cc3c(=O)c2cc1OC
activity [1]: 46.9%
activity [2]: 41.8%

Brc1ccc(-c2nnc3sc(CN4CCC5(CC4)OCCO5)cn23)cc1
activity [1]: 68.3%
activity [2]: 61.4%

c1ccc(-c2ccc(-c3cn4c(n3)CCC4)cc2)cc1
activity [1]: 62.8%
activity [2]: 67.6%

Cc1ccc(C(=O)Nc2ccc3c(c2)CCC3)cc1
activity [1]: 78.7%
activity [2]: 76.2%

C#Cc1ccccc1OCCCN1CCC(C(O)(c2ccccc2)c2ccccc2)CC1
activity [1]: 97.2%
activity [2]: 94.2%

O=C(N/N=C/c1ccc(Br)s1)c1ccccn1
activity [1]: 44.5%
activity [2]: 46.6%

Cn1nccc1C(=O)Oc1cccc(/C=N/NC(=O)c2ccccc2O)c1
activity [1]: 44.5%
activity [2]: 13.6%

Cc1ccc2nc(-c3ccc(NC(=O)COC(=O)c4ccc(Br)o4)cc3)sc2c1
activity [1]: 62%
activity [2]: 67.4%

Cc1ccc(N=Cc2c(C)[nH]n(-c3nc4ccccc4[nH]3)c2=O)cc1
activity [1]: 88.6%
activity [2]: 88.8%

Cc1cccc(-n2ncc3c(N4CCC(C)CC4)ncnc32)c1
activity [1]: 44.7%
activity [2]: 34.7%

Nc1c(C(=O)N2CCOCC2)sc2nc3c(cc12)CCCC3
activity [1]: 67.5%
activity [2]: 63.5%

Cc1onc(-c2ccccc2Cl)c1C(=O)O/N=C(\N)c1ccccc1
activity [1]: 99%
activity [2]: 98.1%

O=C(CC(Nc1ccc(Cl)cc1)C(=O)O)c1ccccc1 (stereo unspecified)
activity [1]: 60.6%
activity [2]: 73.2%

COc1ccc(/C(N)=N/OC(=O)CC2CCCCC2)cc1OC
activity [1]: 83.4%
activity [2]: 78.2%

c1ccc2[nH]c(-c3ccc4c(c3)OCO4)nc2c1
activity [1]: 77.4%
activity [2]: 79.3%

COc1ccc(-c2cc3ccccc3cn2)cc1
activity [1]: 57.4%
activity [2]: 54.3%

Cc1ccc2[nH]c(-c3ccccc3)cc(=O)c2c1
activity [1]: 64.8%
activity [2]: 63%

COc1ccc(C(=O)O/N=C(\N)c2ccccn2)c(OC)c1
activity [1]: 75.5%
activity [2]: 83.2%

O=C(/C=C/c1cccc(F)c1)N1CCc2ccccc21
activity [1]: 55.1%
activity [2]: 52.8%

Cc1ccc(-c2cc(C(=O)N3CCOCC3)no2)cc1
activity [1]: 69.7%
activity [2]: 65.2%

c1ccc2oc(-c3csc(N4CCOCC4)n3)cc2c1
activity [1]: 67.7%
activity [2]: 51.3%

Cc1ccnc(NC(=O)c2ccc3c(c2)OCO3)c1
activity [1]: 82.5%
activity [2]: 82.9%

O=C(Nc1nc(-c2ccccn2)cs1)C12CC3CC(CC(O)(C3)C1)C2
activity [1]: 66.8%
activity [2]: 78.4%

CC(C)(C)c1ccc(O)c(/C=N\O)c1
activity [1]: 60.4%
activity [2]: 72.9%

NC(Cc1ccc(C(F)(F)F)cc1)c1csc(NC(=O)Nc2ccccc2Oc2ccccc2)n1 (stereo unspecified)
activity [1]: 75.1%
activity [2]: 93.7%

Fc1cccc(/C=N/Nc2nncc3ccccc23)c1
activity [1]: 79.5%
activity [2]: 78.8%

COc1ccc(-c2cc(=O)c3ccccc3s2)cc1
activity [1]: 61.2%
activity [2]: 62%

Cn1c(=N)n(CC(=O)c2ccccc2)c2ccccc21
activity [1]: 70.7%
activity [2]: 74.4%

COc1ccc2c(=O)c(-c3nc(C)cs3)coc2c1
activity [1]: 69.9%
activity [2]: 71.6%

O=C(NC(=S)N1CCN(c2ccc(C(F)(F)F)cc2[N+](=O)[O-])CC1)c1cccs1
activity [1]: 60.9%
activity [2]: 62.1%

CNC[C@@H](CC1CCCCC1)NC[C@H](CC(C)C)NCCc1cccc(C(F)(F)F)c1
activity [1]: 99.4%
activity [2]: 99.7%

Fc1ccc(-c2nc3n(n2)Cc2ccccc2-3)cc1
activity [1]: 54%
activity [2]: 55.6%

Cc1nc(N)nc(N)c1CCCc1ccc(Cl)c(Cl)c1
activity [1]: 69.6%
activity [2]: 74.8%

CCOc1ncccc1C(=O)OCC(=O)Nc1ccc(-c2nc3ccc(C)cc3s2)cc1
activity [1]: 60.9%
activity [2]: 67%

c1ccc(COc2ncnc3c2ncn3CCCNCC(c2ccccc2)c2ccccc2)cc1
activity [1]: 18.2%
activity [2]: 41.5%

CN(C)S(=O)(=O)c1ccc(-c2csc(N/N=C/c3ccco3)n2)cc1
activity [1]: 81%
activity [2]: 77.8%

Cc1ccc2cc(/C=N/Nc3nc4ccccc4[nH]3)c(Cl)nc2c1
activity [1]: 88.2%
activity [2]: 83.6%

COc1ccc(C=C2C=C(C(C)(C)C)C(=O)C(C(C)(C)C)=C2)cc1OC
activity [1]: 93.4%
activity [2]: 98.8%

O=C(Nc1ccc(N2CCCC2)c(Cl)c1)c1ccco1
activity [1]: 43.3%
activity [2]: 27%

COc1cc2c3nnc(-c4ccc(F)cc4)c-3cn(Cc3cccc(C)c3)c2cc1OC
activity [1]: 48.9%
activity [2]: 67%

c1ccc(-c2cn3c4c(sc3n2)CCCC4)cc1
activity [1]: 94%
activity [2]: 94%

CC(C)Sc1cc(Cl)nc(NC(=O)Nc2ccccc2)n1
activity [1]: 98.4%
activity [2]: 99.7%

CC(C)(C)c1ccc(-c2cn(-c3ccc(Br)cc3)c3[n+]2CCCS3)cc1
activity [1]: 71.9%
activity [2]: 55.1%

COc1ccc2nc(Cl)c(/C=N/Nc3ccccn3)cc2c1
activity [1]: 64.5%
activity [2]: 59.5%

COC(=O)CSc1nnc(NC(=O)/C=C\c2ccc3c(c2)OCO3)s1
activity [1]: 49.5%
activity [2]: 66.2%

Cc1ccc(C(=O)/C=C/Nc2ccccn2)cc1
activity [1]: 86.9%
activity [2]: 79.8%

CCOc1ccc(N2C(N)=NC(N)=NC2(C)C)cc1
activity [1]: 67.3%
activity [2]: 82.9%

COc1cc(/C=C2\Oc3ccc(C#Cc4ccc(O)cc4)cc3C2=O)cc(OC)c1
activity [1]: 80.5%
activity [2]: 83.2%

COc1cccc(/C=C/C(=O)Nc2ccc3c(c2)OCCO3)c1OC
activity [1]: 83.7%
activity [2]: 82%

COc1ccc2oc(C(=O)Nc3nc4ccccc4[nH]3)c(C)c2c1
activity [1]: 89.7%
activity [2]: 85.3%

CCOc1ccc(/C=C2\CCc3ccccc3C2=O)cc1
activity [1]: 83.2%
activity [2]: 79.2%

CCCCCCCCCCn1ccc(=N)cc1
activity [1]: 84%
activity [2]: 68.3%

C#Cc1ccc(NC(=O)C2(C)CCN2C(=O)Cc2ccc(-c3ccccc3)cc2)cc1 (stereo unspecified)
activity [1]: 94.4%
activity [2]: 68.4%

COc1ccc(/C=C/c2nc3ccccc3n2Cc2ccccc2OC)cc1
activity [1]: 78.5%
activity [2]: 67.7%

Cc1ccc2nc(-c3ccc(NC(=O)CCS(=O)(=O)c4ccccc4)cc3)sc2c1
activity [1]: 87.5%
activity [2]: 86.9%

Fc1cccc2sc(Nc3nc4cc5c(cc4s3)OCCO5)nc12
activity [1]: 40.2%
activity [2]: 28.4%

Cc1ccc(Nc2nc(N)nc(CCl)n2)cc1
activity [1]: 98.9%
activity [2]: 97.5%

O=C(Cn1ncc(Cl)c(Cl)c1=O)NC(=O)NC1CCCCC1
activity [1]: 99.3%
activity [2]: 99.3%

CCCCCc1c(-c2ccc(OC)c(OC)c2)ncn1CCc1ccccc1OC
activity [1]: 22.7%
activity [2]: 30.2%

O=C(NC(=S)Nc1ccc(Br)cn1)c1cccs1
activity [1]: 71.7%
activity [2]: 73.2%

O=C(Nc1nnc(SCC(=O)N2CCOCC2)s1)c1ccccc1Cl
activity [1]: 72.6%
activity [2]: 78.2%

CN(C)c1ccc(C=Nc2ccccc2C(N)=O)cc1
activity [1]: 85.3%
activity [2]: 86.5%

Cc1nc(-c2ccc(NC(=O)c3ccc(Br)o3)cc2)cs1
activity [1]: 68.5%
activity [2]: 67.5%

CCCc1ccc(-c2cc(C(=O)Nc3ccc([N+](=O)[O-])cn3)c3ccccc3n2)cc1
activity [1]: 43.2%
activity [2]: 33.6%

CC1=C(C(=O)N(C)C)CC(CC(=O)NCCN2CCOCC2)C(=O)N1CCCN1CCCC1=O (stereo unspecified)
activity [1]: -0.625%
activity [2]: -4.97%

CCc1n[n+](CC(=O)c2ccccc2)c(N)s1
activity [1]: 44.6%
activity [2]: 35.9%

Cc1nn(-c2ccccc2)c(C)c1/C=N/NC(=O)c1cc(-c2ccc(Cl)s2)[nH]n1
activity [1]: 70.1%
activity [2]: 72.8%

Cc1ccc(C(=O)Nc2ccc(Cl)cc2C)c(Cl)c1
activity [1]: 56.7%
activity [2]: 39.9%

Cc1ccc(-c2nc(N/N=C/c3ccccc3[N+](=O)[O-])c3ccccc3n2)cc1
activity [1]: 90.3%
activity [2]: 82.4%

CCC(C)c1ccc(O)c(/C=N/O)c1 (stereo unspecified)
activity [1]: 38%
activity [2]: 56.6%

Clc1ccc(-c2nnc(SCc3ccon3)o2)c(Cl)c1
activity [1]: 51.8%
activity [2]: 58.7%

O=S1(=O)N=C(Nc2nc3c(s2)CCCC3)c2ccccc21
activity [1]: 75.7%
activity [2]: 81.4%

COc1cc2ccccc2cc1C(=O)Nc1sc2c(c1C(N)=O)CCN(C(C)C)C2
activity [1]: 79.4%
activity [2]: 98.2%

O=C(/C=C/NNC(=O)c1ccccc1)c1ccc([N+](=O)[O-])cc1
activity [1]: 21.4%
activity [2]: 20%

Cc1ccc(/C(N)=N/OC(=O)c2ccc(F)cc2)cc1
activity [1]: 96.3%
activity [2]: 92.5%

COn1c(SCc2ccc(C)cc2C)nc2ccccc2c1=O
activity [1]: 69.7%
activity [2]: 35.5%

CC(=O)c1sc(NC(=O)c2ccc(C(C)(C)C)cc2)nc1C
activity [1]: 30.1%
activity [2]: 35.9%
